Results published in PubChem BioAssay (NCATS).
Values without a mark were called inactive. Inconclusive results are not listed. Calls of active or inactive are those of the source. Calls come from the whole dose curve; as a rule, active = well fitted curve in the direction sought with a large enough effect; inconclusive = small, poorly fitted or top-dose-only effect, or another doubt; inactive = no such curve, though single readings can be large; an effect the other way counts as inactive or inconclusive.

test: qHTS assay for cell viability of the p53RE-bla HCT-116 cell line (AID 743292); details: p53RE-bla HCT-116 viability, ATP luminescence, 16 h; series mostly up to 95 µM; activity change, negative = cytotoxicity: at the top concentration; note: nearly all actives have a fitted effect of over 55% in size; note: potency is the fitted concentration of half-maximal effect; for activity change, negative = cytotoxicity: % is set by controls: 0 for no effect and ±100 for the full control effect
Summary of the method: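 CellSensor p53RE-bla HCT-116 cells, 4,000/well, preincubated 5 h at 37 C, then exposed to compounds in DMSO for 16 h at 37 C. Viability read as CellTiter-Glo luminescence (intracellular ATP) after 30 min at room temperature.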

Row | SMILES | activity change, negative = cytotoxicity [%] | Potency
1 | CCCSP(=O)(OCC)SCCC | -19.5 | –
2 | O=[N+]([O-])c1ccccc1 | – | inactive
3 | O=C(O)c1cc[c]([Hg][Cl])cc1 | 3.02 | –
4 | C[CH2][Hg][S]c1ccccc1C(=O)O | – | 15.8 µM (active)

test: qHTS assay for measurement of the activity of small molecule inhibitors on Zika virus induced Caspase-3 activity in human astrocytoma cells (AID 1224859); details: SNB-19 ZIKV-induced caspase-3/7, luminescence, 6 h; series mostly up to 45.7 µM; activity change, negative = inhibition: at the top concentration;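 note: plate controls were ZIKV-infected untreated cells for no effect and uninfected cells for full effect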
Summary of the method: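 Human SNB-19 astrocytoma cells in RPMI 1640 with 10% FBS receive compound one hour ahead of Zika virus at 2 FFU/cell. After 6 h infection, caspase-3/7 activity is detected by Caspase-Glo luminescence.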

Row | SMILES | activity change, negative = inhibition
5 | C[N+](C)(C)CC#CCOC(=O)Nc1cccc(Cl)c1 | -5.19%
6 | COc1ccc2c(c1)/C(=C/c1cnc[nH]1)C(=O)N2 | -2.31%
7 | C=CCN(C1=NCCN1)c1c(Cl)cccc1Cl | 8.95%
8 | CCCSP(=O)(OCC)SCCC | -5.55% [at 92.8 µM]
9 | CN(N=O)c1cc(O)ccc1O | -27.8%
10 | CCCn1c(C)c(C(=O)c2ccc3ccccc3c2)c2ccccc21 | 3.73%
11 | CN1CC[C@@]2(C)c3cc(O)ccc3N(C)C12 (some centres not stated) | -1.35%
12 | C[C@@H]1[C@@H]2Cc3ccc(O)cc3[C@@]1(C)CCN2CC1CC1 | 3.24%
13 | NC(N)=Nc1ccc2[nH]c3c(c2c1)C[C@@]1(O)[C@H]2Cc4ccc(O)c5c4[C@@]1(CCN2CC1CC1)[C@H]3O5 | 22.8%
14 | N#CCCN | -8.67%
15 | O=C(O)c1cc[c]([Hg][Cl])cc1 | -8.66%
16 | CN(N=O)c1ccc(O)c(O)c1 | -4.43%
17 | C[CH2][Hg][S]c1ccccc1C(=O)O | 1.4%
18 | CC(=O)OCC1=C(C(=O)O)N2C(=O)[C@@H](NC(=O)CCC[C@@H](N)C(=O)O)[C@H]2SC1 | 2.7%
19 | CCNC(=O)[C@H]1O[C@@H](n2cnc3c(N)ncnc32)[C@H](O)[C@@H]1O | -7.89%
20 | COc1ccc2c(c1)c(CCN1CCOCC1)c(C)n2C(=O)c1cccc(Cl)c1Cl | -5.32%
21 | CCN(CCCl)Cc1ccccc1Br | -14.2%
22 | C=CCN1CCc2cccc3c2[C@H]1Cc1ccc(O)c(O)c1-3 | 4.28%
